From PubChem BioAssay AID1259415 (National Center for Advancing Translational Sciences (NCATS), 2018) come the findings set out here.

Screen size: about 410,000 compounds; about 18,000 (4.4%) were called active. About 7% were inconclusive and are not listed. The sample holds actives, similar compounds and a random draw of the others, so the mix is not that of the screen. Cut-off read from the data, not from the text of the source: active = activity change below about -60%; inconclusive = no clear call, values can overlap the other calls; inactive = above about -39%.
% is set by controls: 0 for no effect and ±100 for the full control effect.

A short description of this assay: qHTS Assay for inhibitors of the human cytomegalovirus (HCMV). As to conditions: HFF cells, HCMV-luciferase reporter, 72 h; at 57.5 µM; hits give low values. The procedure, abridged:
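Inhibition of viral replication was scored as loss of reporter luminescence in HFFs infected with HCMV-luciferase (MOI 1 PFU/cell) for 72 h; compounds tested at 2 doses, normalized to buffer and Salinomycin controls.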
`COc1ccc(NC(=O)c2cnc(Nc3ccc(C)c(Cl)c3)c3ccccc23)cc1OC`: the activity change, negative = inhibition was -10.9% (inactive). For `O=C(Cn1cnc2c(oc3ccccc32)c1=O)Nc1ccc(OC(F)(F)F)cc1` the value was 14% (inactive); for `CCCOc1ccc(Cc2c(Cl)nc(SC)nc2NC)cc1`, -93.9% (active); for `COC(=O)c1cnn(-c2ccc(C(=O)Nc3ccc(OC(F)(F)F)cc3)cc2)c1N`, -14.8% (inactive). For `Nc1ccc(C(=O)OCC(=O)NC2CCCc3ccccc32)cc1[N+](=O)[O-]` (stereo not given) the value was -3.15% (inactive); for `CCOc1cc(CNC(=O)c2sc3ncnc(N(C)C4CCCCC4)c3c2C)ccc1OC`, -22.8% (inactive). For `CCc1ccc(N(CC)c2ncnc3nc[nH]c23)cc1` the value was -84.7% (active). Turning to `CC(=O)c1ccccc1NC(=O)COC(=O)C1COc2ccccc2O1` (stereo not given), the activity change, negative = inhibition is -15% (inactive). For `CCOCCN(C=O)c1cccc(OC)c1` the value was 18% (inactive). For `COc1cc2c(cc1OC)C(c1cccc([N+](=O)[O-])c1)=NCC2` the value was 54.4% (inactive); for `O=C(c1cccc(F)c1)N1CCN(c2ccc([N+](=O)[O-])c(N3CCCCC3)c2)CC1`, -60.2% (active); for `C#Cc1ccc(NC(=O)C2(C)CCN2C(=O)Cc2ccc(-c3ccccc3)cc2)cc1` (stereo not given), -83.5% (active).

In the case of `COc1cccc(CNS(=O)(=O)c2ccc3c(c2)N(C(C)=O)CCS3)c1`, the activity change, negative = inhibition is -73.4% (active). For `Cc1cc(OCCCC(=O)NCCN2C(=O)S/C(=C\c3cccnc3)C2=O)ccc1Cl` the value was -21.9% (inactive). For `COc1ccc(Nc2ncc3c(n2)CCN(C(=O)OC(C)(C)C)C3)cc1` the value was 12.2% (inactive); for `Cc1oc(-c2ccccc2)nc1Cn1c(SCc2cccc(C(F)(F)F)c2)nc2cccnc21`, -23.2% (inactive); for `O=c1cc(CSc2ncn[nH]2)[nH]c2ccc(F)cc12`, 10.7% (inactive).

Turning to `Cc1ccc(-c2cc(N)n(Cc3cccc(Cl)c3)n2)cc1`, the activity change, negative = inhibition was -21.8% (inactive). With `CC1CCCN(c2cc3c(cc2F)c(=O)c(S(=O)(=O)c2cccc(Cl)c2)cn3Cc2ccccc2)C1` (stereo not given) the figure was -26.5% (inactive). For `O=C(COc1ccccc1)N1CCN=C1SCc1cccc(F)c1` the value was -11.8% (inactive); for `C=Cc1ccc(C(=O)N2CCCC(CCC(=O)N3CCN(c4ccccn4)CC3)C2)cc1` (stereo not given), -64.7% (active); for `CC(Sc1oc(-c2ccco2)nc1S(=O)(=O)c1ccc(Br)cc1)c1ccccc1` (stereo not given), 0.136% (inactive). For `CCc1nc(-c2cc(S(=O)(=O)N3CCN(c4ccc(OC)cc4)CC3)ccc2OC)no1` the value was 48.2% (inactive). `COc1ccc(Cn2c(=O)oc3ccccc32)cc1`: the activity change, negative = inhibition is 6.27% (inactive).

For the molecule `CCCc1nc2scc(-c3ccc(C)cc3)c2c(=O)n1N`, the activity change, negative = inhibition was -13.5% (inactive).

Consider `CCOc1ccc(NC(=O)c2cc(C)nc3ccccc23)cc1`, for which the activity change, negative = inhibition is -60.4% (active). With `COc1ccc2c(C)c(CCC(=O)NCc3ccc(OC)c(OC)c3)c(=O)oc2c1` the figure was -7.55% (inactive); with `CC(C)(C)c1ccc(OCC(=O)N2CCC(c3nc4ccccc4s3)CC2)cc1`, 4.7% (inactive); with `O=C(NCC(F)(F)F)c1ccc(S(=O)(=O)NCCc2ccc3c(c2)OCCO3)cc1`, -6.01% (inactive). With `CC1CCN(S(=O)(=O)c2ccc3c(c2)N(CC(=O)NCc2ccccc2Cl)C(=O)CO3)CC1` the figure was 15.7% (inactive). For `CC(O)(c1cccc(F)c1)c1nc(-c2ccc3c(c2)OCO3)cs1` (stereo not given) the value was -11.8% (inactive); for `CCOc1ccc(N(Cc2ccccc2)C(=O)c2nc(SCC)ncc2Cl)cc1`, -68.2% (active); for `Cc1c(-c2cccc(NC(=O)C(C)(C)C)c2)nc2ncccn12`, -37.8% (inactive). On to `COc1ccnc(Oc2ccccc2)n1`, for which the activity change, negative = inhibition is 5% (inactive). On to `CCCSC1=C(C#N)C(c2ccccc2C)C(C(=O)OC)C(=O)N1` (stereo not given), for which the activity change, negative = inhibition was -10.3% (inactive). For `N=c1n(CCc2ccccc2)c2ccccc2n1Cc1ccccc1F` the value was -70.6% (active); for `COC(=O)c1cnc(N2CCN(c3ccccc3OC)CC2)c2ccccc12`, -6.88% (inactive); for `COc1ccc(CC(=O)N2CC(=O)Nc3ccc(Br)cc3C2c2ccc(F)cc2)cc1OC` (stereo not given), -3.53% (inactive).

On to `Cc1cc(C)n(CCC(=O)N2CCN(S(=O)(=O)c3ccc(C)c(C)c3)CC2)n1`, for which the activity change, negative = inhibition is -15.9% (inactive). With `Cc1cccc(N2CCN(C(=O)c3cc4c(=O)[nH]c5ccccc5c4n3C)CC2)c1C` the figure was -65.2% (active); with `Cc1ccc(CNC(=O)CCc2c(C)nc3nc(CNC(=O)OC(C)(C)C)nn3c2C)cc1`, -10.3% (inactive); with `COc1cccc(C(=O)NC(=O)Nc2ccc(-c3cc(C(F)(F)F)nn3-c3ccccc3)cc2)c1`, -6.79% (inactive). For `Cc1cc(NC(=O)C2CCC(CNS(=O)(=O)c3ccc(Br)s3)CC2)ccc1Br` (stereo not given) the value was -4.58% (inactive); for `CC(=O)c1ccc(NC(=O)CSc2c(C(C)C)cnc3c2c(=O)n(C)c(=O)n3C)cc1`, -7.7% (inactive); for `COc1ccc(Cl)cc1NC(=O)Cn1c(=O)c2ccccc2n2nncc12`, 11.9% (inactive).

Regarding `COc1cc(OC)c(NC(=O)N2CC3CCCN3c3ccccc32)cc1Cl` (stereo not given), the activity change, negative = inhibition was -10.2% (inactive). For `CCc1ccccc1NC(=O)CSc1nc(C)c(C(=O)Nc2ccccc2)c(-c2ccc(Cl)cc2)c1C#N` the value was -35.3% (inactive); for `Cc1nonc1C1CCCN1Cc1nc(-c2ccc(F)cc2F)oc1C` (stereo not given), -69.4% (active). On to `O=C1COCc2ccc(-c3cc4ccccc4o3)cc2N1CC1CC1`, for which the activity change, negative = inhibition is -2.65% (inactive).

Regarding `CCNC(=O)c1cc2n(n1)CCCN(Cc1ccc(C)cc1)C2=O`, the activity change, negative = inhibition is -3.42% (inactive). For `Cc1ccc(Cl)cc1NC(=O)CCS(=O)(=O)c1ccc(Br)s1` the value was -33.6% (inactive); for `COc1ccc(N2CCN(c3ccc([N+](=O)[O-])nc3)CC2)cc1`, -29.8% (inactive); for `Cc1cc(C)c(C)c(S(=O)(=O)N[C@@H](C)C(=O)OC(C)C(=O)NC(N)=O)c1C` (stereo not given in full), -14.5% (inactive). For `CCN1/C(=C/C(=S)Nc2ccccc2)Sc2ccccc21`, the activity change, negative = inhibition is -90.8% (active). On to `O=C(NCCCN1CCN(c2cccc(Cl)c2)CC1)c1nnc(Cc2ccc(F)cc2Cl)o1`, for which the activity change, negative = inhibition is -14.1% (inactive).

Turning to `CCOC(=O)c1cc(-c2ccccc2)n(CCC(=O)Nc2ccccc2CC)c1C`, the activity change, negative = inhibition was 30.9% (inactive). With `CC(C)Cn1c(C2CC(=O)N(c3ccccc3Cl)C2)nc2ccccc21` (stereo not given) the figure was -19.6% (inactive); with `NS(=O)(=O)c1ccc(CCNc2nc(C(F)(F)F)nc3ccccc23)cc1`, -68.6% (active); with `CSc1nc(-c2ccc(F)cc2)nc2c1Cc1c(CO)cnc(C)c1O2`, 4.76% (inactive).

Consider `O=C(Cc1ccc(NC(=O)C2CCCN(C(=O)C3CCCCC3)C2)cc1)Nc1cccc(C(=O)N2CCCCC2)c1` (stereo not given), for which the activity change, negative = inhibition is 1.06% (inactive).

As to `O=S(=O)(NCCc1nnc2ccc(SCc3ccc(Cl)cc3Cl)nn12)c1ccccc1`, the activity change, negative = inhibition was 5.81% (inactive). For `NC(=O)c1sc2nc3c(c(-c4ccccc4)c2c1N)CCC3` the value was -93.9% (active). With `COc1ccc(Cc2nnc(SC)[nH]c2=O)cc1` the figure was -30.1% (inactive).

Take `O=C(COC(=O)CNC(=O)C1CCCCC1)NCc1ccccc1`: the activity change, negative = inhibition is 69.4% (inactive). For the molecule `O=S(=O)(c1cnccc1N1CCN(/N=C/c2ccc(Br)cc2)CC1)N1CCCCC1`, the activity change, negative = inhibition was -6.47% (inactive). `O=C(NCc1ccc(Cl)cc1)C1CCN(S(=O)(=O)c2cccs2)CC1`: the activity change, negative = inhibition is -33.3% (inactive). With `CC1=C(C(=O)N2CCN(c3cccc(C(F)(F)F)c3)CC2)C2(CCCCC2)OC1=O` the figure was 30.4% (inactive). For `Cc1ccc(C)c(N2CCN(C(=O)CCc3c(C)nc4c(c3C)c(=O)n(C)c(=O)n4C)CC2)c1` the value was -21.4% (inactive). With `S=C(Nc1ccc2c(c1)OCO2)N1CCCC1` the figure was 17.6% (inactive); with `COc1ccccc1CN1CCC(CNC(=O)c2cnn(-c3cccc(Cl)c3)c2C2CCN(C(=O)OC(C)(C)C)CC2)CC1`, -108% (active); with `CCS(=O)(=O)N1CCC(N2CCN(c3ccccc3)CC2)CC1`, 12.5% (inactive). Regarding `Cc1cc2c(cc1C)C(c1cccc(OC(C)C)c1)CC(=O)N2` (stereo not given), the activity change, negative = inhibition was -38.7% (inactive). Consider `Cc1ccc(O)c(NC(=O)CCS(=O)(=O)c2nc(-c3ccc4c(c3)OCO4)cc(C(F)(F)F)n2)c1`, for which the activity change, negative = inhibition is 14.6% (inactive).

`Cc1cccc(OCC(=O)Nc2ccc(C(=O)O)cc2NC(=O)COc2cccc(C)c2)c1`: the activity change, negative = inhibition was -3.05% (inactive).

`Cc1c(Cl)cccc1NC(=O)Cn1cc(C(=O)c2cccs2)c2ccccc21`: the activity change, negative = inhibition was -95.6% (active). `O=C1c2ccccc2C(=O)N1CCOc1ccc(F)cc1`: the activity change, negative = inhibition is -3.7% (inactive). For `Cc1ccc(CN2CCC(CNC(=O)c3cnn(-c4ccc(C)cc4)c3C3CCN(C(=O)OC(C)(C)C)CC3)CC2)cc1` the value was 0% (inactive); for `Cc1ccc(C)c(N2CCN(C(=O)Cn3nc(C)c4sc5ccccc5c4c3=O)CC2)c1`, 23.4% (inactive).

Regarding `Cc1ccc(-n2ncc3c(N4CCC(C(N)=O)CC4)ncnc32)cc1`, the activity change, negative = inhibition was 80.5% (inactive).

On to `CCOC(=O)c1cc2c(=O)n3ccccc3nc2n(CC2CCCO2)c1=NC(=O)c1ccccc1F` (stereo not given), for which the activity change, negative = inhibition is 5.02% (inactive). With `CC(C)(C)c1ccc(C(=O)NCc2nnc(SCC(=O)N3CCCc4ccccc43)n2-c2ccccc2)cc1`, the activity change, negative = inhibition was -18.4% (inactive).

Take `CCn1c(=O)c2cc(C(=O)NCCc3ccc(Cl)cc3)sc2c2ccccc21`: the activity change, negative = inhibition was -0.35% (inactive).

In the case of `CCC(Oc1ccccc1C)C(=O)Nc1ccc(S(=O)(=O)Nc2cc(C)on2)cc1` (stereo not given), the activity change, negative = inhibition is 4.11% (inactive). With `CCC(CC)NC(=O)/C=C/c1cccc([N+](=O)[O-])c1` the figure was -60.1% (active); with `CCCCN(CC)CCCNC(=O)c1nn(C)c2c1CSc1ccccc1-2`, -32.8% (inactive); with `CCc1ccc(CNC(=O)c2ccc(CS(=O)c3ccc(Br)cc3)o2)cc1` (stereo not given), 10.6% (inactive).

In the case of `Cc1c(C)n(Cc2ccc(Cl)cc2)c2ccc(C(=O)N3CCN(c4ccccc4F)CC3)cc12`, the activity change, negative = inhibition was 0% (inactive). For `Cc1[nH]c2ccccc2c1C(=O)CN1CCCC(C)C1` (stereo not given) the value was 64% (inactive); for `COc1ccc(CCn2c(O)c(C=NCCCn3ccnc3)c(=O)[nH]c2=O)cc1OC`, -107% (active); for `CCOC(=O)c1c(NC(=O)COc2cc(C)ccc2C(C)C)sc(C)c1C`, 12.8% (inactive).
